High-throughput results (PubChem)
TexasRed fluor = counter-screen for TRb-SRC2 inhibitors: fluorescence interference | 280,000 compounds, 0.29% hits | Potency, µM (highest dose often 106 µM), inactives show top-dose fluorescence change, negative = quenching | TRb/SRC2 Texas Red total fluorescence interference | AID 1479; active = well fitted curve in either direction with a large enough effect; inconclusive = small, poorly fitted or top-dose-only effect
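Flags fluorescent or light-absorbing compounds by total fluorescence, S + 2P, at 555 nm excitation and 632 nm emission. Mixture: 20 nM Texas Red SRC2 peptide, 0.6 uM human TRb LBD, 1 uM T3, 5% DMSO; compound exposure 5 h at ambient temperature.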
Tau fibril ThT = tau fibrillization inhibition (ThT binding); recombinant tau K18 P301L, heparin-induced fibrillization, ThT fluorescence; Potency, µM (top dose mostly 57.4 µM), inactives show at the top dose activity, negative = inhibition, hits mostly inhibitors; 270,000 compounds, 2.1% hits; P10636; AID 1460; note: nearly all actives have a fitted effect of over 55% in size
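Fibril formation assay: tau K18 P301L at 15 uM with trace Alexa 594 label, heparin inducer 20 uM, pH 7 sodium acetate buffer, 37 C for 6 hr; endpoint ThT signal.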
TRb SRC2 PPI = disrupts binding of human TR beta to SRC2; AID 1469; 280,000 compounds, 0.065% hits; P10828; Potency, µM (highest dose often 106 µM), for the others: at the highest dose activity change, negative = inhibition, usual class: inhibitors; TRbeta-SRC2 peptide binding, fluorescence polarization; receptor liganded with 1 µM T3;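 note: plate controls were bound peptide for no effect and peptide without receptor for full effect; nearly all actives have a fitted effect of over 50% in size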
Target sequence (P10828 whole entry, looked up): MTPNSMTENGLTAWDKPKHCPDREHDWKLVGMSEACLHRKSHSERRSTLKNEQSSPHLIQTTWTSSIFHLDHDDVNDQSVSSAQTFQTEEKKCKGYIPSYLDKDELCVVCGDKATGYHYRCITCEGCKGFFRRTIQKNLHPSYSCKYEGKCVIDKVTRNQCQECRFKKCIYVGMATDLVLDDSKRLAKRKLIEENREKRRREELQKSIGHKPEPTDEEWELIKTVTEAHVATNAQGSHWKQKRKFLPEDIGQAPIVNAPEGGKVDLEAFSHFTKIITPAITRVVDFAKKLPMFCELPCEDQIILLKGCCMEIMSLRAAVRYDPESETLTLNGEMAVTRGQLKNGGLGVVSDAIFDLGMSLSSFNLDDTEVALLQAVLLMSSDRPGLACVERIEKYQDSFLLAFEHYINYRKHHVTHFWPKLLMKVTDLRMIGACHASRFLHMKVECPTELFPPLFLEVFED
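Polarization signal, normalized between peptide-alone and full complex controls, measured compound effects on T3-liganded human TRb LBD (0.6 uM) binding 20 nM Texas Red SRC2 peptide after 5 hr.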
Tau FP inhib = blocks human tau fibril formation measured by polarization; K18 P301L tau heparin fibrillization, Alexa594 FP, 6 h; AID 1468; P10636; Potency, µM (doses to about 57.7 µM), inactives show at the top dose activity, negative = inhibition, most hits filed as inhibitors; 280,000 compounds, 0.39% hits; note: nearly all actives have a fitted effect of over 55% in size
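Human K18 P301L fragment (15 uM unlabeled plus 0.24 uM Alexa 594-labeled) in 100 mM sodium acetate pH 7 with compound, aggregation induced by 20 uM heparin for 6 hr at 37 C. ThT (30 uM) added for 1 hr, then Alexa 594 FP read.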
Tau fluor cs = counter-screen for tau fibril formation inhibitors; tau K18 P301L (four-repeat tau fragment) Alexa594 fluorescence, heparin fibrillization; Potency, µM (titrated, usually from 57.7 µM), for inactives: top-dose activity change, negative = decrease; 280,000 compounds, 0.93% hits; AID 1463; note: nearly all actives have a fitted effect of over 55% in size
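Human K18 P301L tau (15 uM unlabeled plus 0.24 uM Alexa 594-labeled, final) in 100 mM sodium acetate pH 7 was mixed with compound and 20 uM heparin and incubated 6 hr at 37 C.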
* hit, by the source's call; ? = inconclusive; . = no result given; [ ] = remark or other dose. A selection: hits, their analogues and other compounds. The true share with any hit is near 3%. Unless noted, calls come from the whole dose curve; as a rule, active = well fitted curve in the direction sought with a large enough effect; inconclusive = small, poorly fitted or top-dose-only effect, or another doubt; inactive = no such curve, though single readings can be large; an effect the other way counts as inactive or inconclusive. Unless noted, % is set by controls: 0 for no effect and ±100 for the full control effect; potency is the fitted concentration of half-maximal effect.

SMILES	TexasRed fluor	Tau fibril ThT	TRb SRC2 PPI	Tau FP inhib	Tau fluor cs
CCN(CC)CCOC(=O)c1ccc(NC(=O)c2cn(-c3ccccc3)nc2-c2cccs2)cc1	0%	-2%	2%	11µM*	8.9µM*[quencher]
COc1ccc(Br)cc1C1CC(=O)N2CN(Cc3ccccc3)CSC2=C1C#N (stereo unspecified)	-2%	28µM*	8%	?	-21%
CC1CCCC(C)N1C(=O)Cn1cc(/C=C2/C(=O)Nc3ccccc32)c2ccccc21 (stereo unspecified)	-5%	14µM*	6%	14%	?
CCOC(=O)[C@H](Cc1ccc(O)cc1)NC(=O)c1ccccc1	-3%	.	0%	.	.
COc1cc(OC)cc(C(=O)Nc2ccc3nc4c(c(Nc5ccc(OC)c(OC)c5)c3c2)CCCC4)c1	-7%	32µM*	-5%	?	18µM*[quencher]
CCCCOc1ccc(CSCCNC(=S)Nc2ccccc2)cc1	3%	-3%	0%	?	?
CC(=O)Nc1ccc(NC(=O)/C=C/c2ccc3c(c2)OCO3)cc1	-1%	?	9%	-2%	-12%
CCOC(=O)Cc1csc(NC(=O)c2ccc(C)cc2)n1	1%[53 µM]	-12%	2%[53 µM]	-5%	-12%
CCN(CC)S(=O)(=O)c1cc(C)ccc1NC(=S)Nc1cccnc1	0%	8%	-5%	32µM*	?
COc1ccc(/C=C/C(=O)c2c(O)c(OC)c3occc3c2OC)cc1	-3%	4.5µM*	0%	3%	?
BrC1CCC(Br)C(Br)CCC(Br)C(Br)CCC1Br (stereo unspecified)	-3%[201 µM]	.	-6%[201 µM]	.	.
CN(C)c1ccc(C(CNS(=O)(=O)c2ccc3ccccc3c2)c2c[nH]c3ccccc23)cc1 (stereo unspecified)	0%	-7%	-3%	7%	8.9µM*[quencher]
COc1ccccc1-c1cc(C(=O)Nc2ccc(F)cc2F)no1	1%	-7%	-5%	-12%	3%
Cc1cc(=O)[nH]c(SCC(=O)/C=C2\N(C)c3ccccc3C2(C)C)n1	19%[53 µM]	?	23%[53 µM]	?	25µM*[fluorescent]
COc1ccc(F)cc1S(=O)(=O)Nc1cccc(-c2ccc(N3CCC(C)CC3)nn2)c1	6.3µM*[quencher]	-2%	-20%	-7%	-18%
CN1C(=O)/C(=C2\SC(N3CCCCCC3)=NC2=O)c2ccccc21	-4%	13µM*	-2%	11%	?
CC(C)=NOCc1ccc(-c2cc(-c3ccccc3)no2)cc1	-3%[11.2 µM]	-5%[11.5 µM]	1%[11.2 µM]	-4%[11.6 µM]	-3%[11.6 µM]
CCOC(=O)c1ccc(NC(=O)CSc2nccn2Cc2ccc(OC)cc2)cc1	-3%	-12%	-1%	4%	-21%
CCCCCCC(=O)Nc1nc(C)c(-c2csc(Nc3cc(OC)ccc3OC)n2)s1	1%	?	-2%	?	?
Oc1ccc(/C=C/c2nc(-c3ccccc3O)n(-c3ccccc3)n2)c(O)c1	-7%	?	3%	?	5.6µM*[quencher]
Brc1ccc(C2Nc3cccc4cccc(c34)N2)o1	2.8µM*[quencher]	?	24%	?	?
O=C(CSCc1ccccc1)N1CCN(Cc2ccc3c(c2)OCO3)CC1	1%	-5%	-16%	5%	1%
O=C(CCCCCNC(=O)c1ccccc1)N=Nc1c(O)[nH]c2c(Br)cc(Br)cc12	3%	6.3µM*	5%	-1%	?
Cc1cccnc1Nc1nc(-c2ccc(O)cc2)cs1	-4%	13µM*	-10%	12%	18µM*[quencher]
COc1ccc(-c2cnc(C)o2)cc1S(=O)(=O)Nc1c(C)cc(C)cc1C	-2%	-6%	3%	8%	-7%
Fc1ccc(Nc2c(-c3c[nH]c4ccccc34)nc3ccccn23)cc1	-2%	-11%	-6%	-5%	7.1µM*[quencher]
CN(C)c1ccc(CC2C(=O)Nc3ccccc32)cc1 (stereo unspecified)	6%	32µM*	-8%	?	?
